In all, about 420,000 compounds went through this assay and about 50,000 (12%) were called active. Entries that show only a call come without a potency. Inconclusive results (about 26%) are left out. Only a selection was taken, and actives are over-represented in it overall. Unmarked numbers belong to inactive results. Calls come from the whole dose curve; as a rule, active = well fitted inhibition curve with a large enough effect; inconclusive = small, poorly fitted or top-dose-only effect; inactive = flat fitted curve, though single readings scatter.
Potency is the fitted concentration of half-maximal effect.

This assay in a line: qHTS for Inhibitors of human tyrosyl-DNA phosphodiesterase 1 (TDP1): qHTS in cells in presence of CPT. Note: nearly all actives have a fitted effect of over 55% in size. The conditions noted are these: chicken DT40 Tdp1-/-;hTDP1 cells + 20 nM CPT, ATP luminescence, 48 h; series mostly up to 46.2 µM. A digest of the protocol:
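Chicken DT40 Tdp1-/- cells complemented with human TDP1, 400 cells/well, exposed to compounds plus 20 nM camptothecin for at least 48 h at 37 C; viability read as ATP content by CellTiter-Glo luminescence.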
`CC(C)(C)c1ccc(C(=O)N2CCN(CCNC(=O)C(=O)Nc3ccc(F)cc3)CC2)cc1`: the Potency is 16.4 µM (active).
The same measure, in the same setting: the result for `COc1ccc(-c2csc(Cc3nc(O)cs3)n2)cc1` reads 18.4 µM (active); that for `CC(=O)Nc1ccc(NC(=O)CN2CCCC(C)C2)c(Cl)c1` (centres undefined), “inactive”; that for `COc1ccccc1OCCNC(=O)C(CCSC)NC(=O)COc1ccccc1` (centres undefined), “inactive”.
The same measure, in the same setting: the result for `COc1ccc2c(C(=O)c3ccc(C)cc3)n(CCC(N)=O)[n+]([O-])c2c1` reads “inactive”; that for `COc1ccccc1C(=O)N/C(=C/c1ccco1)C(=O)Nc1ccc(C(=O)O)cc1`, “inactive”; that for `O=C(CSc1ccccc1)Nc1cc(Cl)ccc1Oc1ccccc1`, “inactive”.
Still for that read-out and setting: to `O=C1NCC(c2ccccc2)(c2ccccc2)C(=O)N1` belongs “inactive”; to `Cc1nc(NC(=O)C2CCCCC2)sc1C`, “inactive”.
Turning to `COc1ccc(-c2c(C)c3ccc(O)c(CN4CCN(C)CC4)c3oc2=O)cc1OC`, the Potency result was “inactive”.
On the same count and under the same terms, to `CCOC(=O)c1[nH]c2c(c1-c1ccccc1)C(=O)CC(c1ccc(Cl)cc1)C2` (centres undefined) belongs “inactive”; to `CCn1c(CC(=O)Nc2ccccc2)nnc1SCC(=O)N1CCOCC1`, “inactive”.
On the same count and under the same terms, the result for `c1ccc(-c2noc(-c3cccs3)n2)nc1` reads 8.2 µM (active); that for `CN(Cc1ccc(C(F)(F)F)cc1)C(=O)[C@H]1O[C@@H](n2cnc3c(N)ncnc32)[C@H](O)[C@@H]1O`, “inactive”; that for `NC(=O)c1ncc(C(F)(F)F)cc1Oc1ccc(F)cc1`, “inactive”.
Regarding `CC(=O)Nc1ccc(NC(=O)COc2ccc(-c3ccccc3)cc2)cc1`, the Potency entry is “inactive”.
`O=C(CSc1ncnc2sccc12)NC1CCS(=O)(=O)C1` (centres undefined): the Potency entry was “inactive”.
Still for that read-out and setting: to `CSc1ccccc1NC(=O)C(C)N1C(=O)c2ccccc2S1(=O)=O` (centres undefined) belongs “inactive”; to `O=C(OCc1cc(Cl)ccc1OC(F)F)c1cccnc1`, “inactive”.
Still for that read-out and setting: to `CCOc1ccc(NC(=O)c2c(NC(=O)Cc3ccccc3)sc3c2CCC(C)C3)cc1` (centres undefined) belongs 16.4 µM (active); to `O=C(CN1CCN(c2ccc(O)cc2)CC1)Nc1ccc(-c2ccccc2)cc1`, “inactive”; to `COc1ccc(CN2C(=O)CC(Cc3ccc(C)cc3)C2=O)cc1OC` (centres undefined), “inactive”.
Still for that read-out and setting: the result for `CN(C)S(=O)(=O)c1cccc(NC(=O)COC(=O)/C=C/c2cccs2)c1` reads “inactive”; that for `CC(C)(C)NC(=O)Cn1cnc2cc([N+](=O)[O-])ccc2c1=O`, “inactive”.
`CCOC(=O)C1CCN(C(=O)Cn2nc(C)c3c(C)n(-c4ccccc4)nc3c2=O)CC1`: the Potency entry was “inactive”.
The same measure, in the same setting: to `Cc1csc2nc(O)c(C(=O)NCCN3CCOCC3)c(=O)n12` belongs “inactive”; to `Cc1c(Br)ccc(NC(=O)COc2ccccc2C(N)=O)c1C`, “inactive”; to `COc1ccc(C(C)=O)cc1CSc1nc2nc(C)cc(C)n2n1`, “inactive”.
Turning to `COc1ccccc1N1CCN(Cc2ccc(OC)c3ccccc23)CC1`, the Potency is 16.4 µM (active).
Same read-out and setting: to `COc1ccc(NC(=O)c2ccc3oc(=O)c(S(=O)(=O)c4ccc(F)cc4)cc3c2)c(OC)c1` belongs “inactive”; to `CCCCC(O)(CCCC)C(=O)NN(C(=O)CCl)c1ccccc1`, 14.6 µM (active); to `Cc1c(NC(=O)c2cccnc2)c(=O)n(-c2ccccc2)n1C`, “inactive”.
Consider `CCC(=O)c1ccc(OCC(O)CN2CC(C)OC(C)C2)cc1` (centres undefined), for which the Potency result is “inactive”.
On the same count and under the same terms, the result for `Cc1c(C(=O)N/N=C/c2ccccc2)[nH]c2c([N+](=O)[O-])cccc12` reads 0.651 µM (active); that for `N#C/C(=C\c1ccccc1F)c1nc2ccccc2c(=O)[nH]1`, “inactive”; that for `O=C(CCCN1C(=O)c2ccccc2C1=O)Oc1ccc(Cl)cc1`, “inactive”.
Same read-out and setting: to `CCCN(CCC)CCCNC(=O)CNC(=O)c1nn(-c2ccc(OC)cc2)c(=O)c2ccccc12` belongs “inactive”; to `Fc1ccccc1N=C1Nc2cccc3cccc1c23`, “inactive”; to `CCNS(=O)(=O)c1ccc(NC(=O)CSc2nc(-c3ccco3)cc(C(F)(F)F)n2)cc1`, 7.31 µM (active).
The same measure, in the same setting: the result for `O=S(=O)(c1ccccc1)N1CCc2ccccc21` reads “inactive”; that for `CN1CCN(S(=O)(=O)c2cccc(C(=O)O)c2)CC1`, “inactive”; that for `Cc1ccc(OCC(=O)OCc2cc(=O)n3nc(C4CC4)sc3n2)cc1`, “inactive”.
In the case of `CCc1cc2cc(OC)ccc2nc1SCC(=O)Nc1cc(OC)c(OC)cc1C(=O)O`, the Potency result is “inactive”.
With `CC(=O)c1ccc(F)c(-c2cc(C)cc3c2OC(CNC(=O)Cc2c[nH]c4ccccc24)C3)c1` (centres undefined), the activity change, negative = growth inhibition was 11.9% [at 9.04 µM].
As to `NC(Cc1ccc(F)cc1)c1csc(Nc2nncc3ccccc23)n1` (centres undefined), the Potency was 4.11 µM (active).
Same read-out and setting: the result for `CCN1CCN(c2ccc(/C=C/c3ccnc4ccccc34)cc2)CC1` reads 11.2 µM (active); that for `O=C(Nc1ccccc1Cl)Nn1cnnc1`, “inactive”; that for `CCOC(=O)N1CCC(Nc2c(NCCCN3CCN(CC)CC3)c(=O)c2=O)CC1`, “inactive”.
Still for that read-out and setting: to `CC(=O)Nc1ccc(NS(=O)(=O)c2ccc3c(c2)NC(=O)CC(=O)N3)cc1` belongs “inactive”; to `COc1ccc(-c2cc(=O)c3c(O)cc(O[C@@H]4O[C@H](CO[C@@H]5O[C@@H](C)[C@H](O)[C@@H](O)[C@H]5O)[C@@H](O)[C@H](O)[C@H]4O)cc3o2)cc1O`, “inactive”.
Still for that read-out and setting: the result for `COc1ccccc1CNC(=O)CCCn1c(=O)c2ccccc2n(CC(=O)Nc2ccc(C)cc2Cl)c1=O` reads 14.6 µM (active); that for `COc1ccc(/C=C/c2nnc(NC(=O)C(C)C)s2)cc1`, “inactive”; that for `O=C(CN1CCN(c2ccccc2)CC1)Nc1ccc(F)cc1`, “inactive”.
Take `Cc1ccc2nc(N(CCN(C)C)C(=O)C3=COCCO3)sc2c1`: the Potency entry is “inactive”.
Still for that read-out and setting: the result for `CC(=O)NS(=O)(=O)c1ccc2c(c1)Cc1cc(S(=O)(=O)NC(C)=O)ccc1-2` reads “inactive”; that for `Cc1cccc(C(=O)Nc2ccc(-c3nc4ccccc4s3)c(C)c2)c1`, “inactive”; that for `O=C(Nc1ccc2c(c1)nc1n2CCCCC1)c1cc(S(=O)(=O)N2CCOCC2)ccc1Cl`, 11.6 µM (active).
On the same count and under the same terms, the result for `O=C(NCc1cc(F)cc(C(F)(F)F)c1)C1CCC(=O)N(C2CCCC2)C1` (centres undefined) reads “inactive”; that for `CC(=O)N1C(=O)/C(=C2\SC(=S)N(NC(=O)c3ccc(O)cc3)C2=O)c2ccccc21`, “inactive”; that for `O=C(COc1ccc(Cl)cc1)NCCC1=CCCCC1`, “inactive”.
For the compound `CC(=O)Nc1ccc(/C=N/Nc2ccc(C(=O)c3c(C)cc4ccccn34)cc2[N+](=O)[O-])cc1`, the Potency is 18.4 µM (active).
For `CCCCc1nc(SCC(=O)Nc2nnc(C(C)C)s2)n[nH]1`, the Potency result was “inactive”.
Turning to `N#Cc1cccc(NC(=O)CCC2CCCC2)c1`, the Potency result was “inactive”.
Take `CC(C)Cc1nnc(NC(=O)CCc2ccccc2)s1`: the Potency entry is “inactive”.
On the same count and under the same terms, to `CCc1ccc(NC(=O)CSc2nc3c([nH]c4ccccc43)c(=O)n2-c2cccc(OC)c2)cc1` belongs “inactive”; to `COc1ccc(NS(=O)(=O)c2ccc(N3CCN(CCO)CC3)c([N+](=O)[O-])c2)cc1`, 9.2 µM (active); to `Clc1ccc(-c2ncc3ccccn23)c(Cl)c1`, “inactive”.
On the same count and under the same terms, to `Cc1c(NC(=S)NC(=O)CCc2ccccc2)c(=O)n(-c2ccccc2)n1C` belongs “inactive”.
For the compound `Cc1cc(-c2ccc(/C=N/n3cnnc3)o2)c([N+](=O)[O-])cc1C`, the Potency result was “inactive”.
Consider `CCn1c(CNC(=O)c2ccccc2)nnc1SCC(=O)N1CCN(c2ccccc2)CC1`, for which the Potency entry is “inactive”.
The same measure, in the same setting: the result for `Cc1ccc(C)c(S(=O)(=O)c2nnn3c2nc(N2CCOCC2)c2sccc23)c1` reads 23.1 µM (active); that for `COC(=O)c1onc(-c2c(OC)cc(OC)cc2OC)c1C(=O)OC`, “inactive”.
On to `N#C/C(=C(/O)COC(=O)COc1ccc(Cl)cc1)c1nc2ccccc2[nH]1`, for which the Potency was 4.11 µM (active).
On the same count and under the same terms, the result for `COc1ccc(C(C)NC(=S)NC2CCCCC2)cc1OC` (centres undefined) reads “inactive”; that for `COc1ccc(C/C(C)=N/NC(=O)c2ccncc2)cc1`, “inactive”; that for `Cc1cc(C)cc(OCC(=O)Nc2ccc(N3CCOCC3)cc2N2CCOCC2)c1`, 20.6 µM (active).
Turning to `C=C1C=C(C(F)F)n2ncc(C(=O)NCCc3ccccc3OC)c2N1`, the Potency is 15.8 µM (active).
In the case of `CN1C(=O)/C(=C/C=C2\SCCN2C)OC1=S`, the Potency result is “inactive”.
With `CCOc1ccc(OCC)c(NS(=O)(=O)c2ccc3[nH]c(=O)ccc3c2)c1`, the Potency entry was “inactive”.
`CCCn1c(C(O)c2ccc(OCC)cc2)nc2ccccc21` (centres undefined): the Potency was 20.6 µM (active).
Still for that read-out and setting: the result for `CCCN(Cc1cc2cccc(C)c2[nH]c1=O)S(C)(=O)=O` reads “inactive”; that for `CCS(=O)(=O)c1ccc2c(c1)N(S(=O)(=O)c1ccccc1)CC(C(=O)O)O2` (centres undefined), “inactive”.
On the same count and under the same terms, to `NC(CSC(c1ccccc1)(c1ccccc1)c1ccc(-c2ccccc2)cc1)C(=O)O` (centres undefined) belongs “inactive”.
Same read-out and setting: the result for `CC(=O)[C@@]12O[C@@H]1C[C@H]1[C@@H]3CC[C@H]4C[C@@H](O)CC[C@]4(C)[C@H]3CC[C@@]12C` reads “inactive”; that for `CCc1ccc(NC(=O)CN2CCC(C(=O)c3ccc(OC)cc3)CC2)cc1`, 5.8 µM (active).
`CCOc1ccc(N(CC(=O)NCc2ccc(OC)cc2)S(=O)(=O)c2c(C)noc2C)cc1`: the Potency entry was “inactive”.
The same measure, in the same setting: to `Cc1ccc(NC(=O)C(Cc2ccccc2)NS(=O)(=O)c2ccc3c(c2)oc(=O)n3C)cc1C` (centres undefined) belongs “inactive”; to `CCCn1nc(NS(=O)(=O)c2ccccc2)c2cc3cc(C)ccc3nc21`, “inactive”; to `O=C(Nc1ccc(OCCO)cc1)c1csc([C@H]2C[C@H](O)[C@@H](CO)O2)n1`, “inactive”.
On the same count and under the same terms, to `CSc1ccc(NC(=O)Cn2nnnc2-c2ccccc2F)cc1` belongs “inactive”; to `CCOC(=O)c1ccc(NC(=O)c2c(NCc3ccccc3)[nH]c(=O)[nH]c2=O)cc1`, “inactive”.
The same measure, in the same setting: to `CCOc1ccc(-c2nnn(CC(=O)N3CCN(c4ccc(OC)cc4)CC3)n2)cc1OCC` belongs “inactive”; to `CC(=O)O[C@]1(C(C)=O)CC[C@H]2[C@@H]3CCC4=CC(=O)CC[C@]4(C)[C@@]3(F)[C@@H](O)C[C@@]21C`, “inactive”; to `CCC(C)(C)NC(=O)CN(C(=O)C(=O)Nc1ccc2c(c1)OCCO2)C(C)(C)CC`, “inactive”.
`C=CC1=C(C(=O)O)N2C(=O)[C@@H](NC(=O)/C(=N\OCC(=O)O)c3csc(N)n3)[C@H]2SC1`: the Potency result is “inactive”.
Same read-out and setting: to `CC(OC(=O)CNC(=O)c1ccco1)C(=O)Nc1ccc(Cl)cn1` (centres undefined) belongs “inactive”.
On the same count and under the same terms, to `Cc1occc1C(=O)Nc1nnc(-c2ccncc2)s1` belongs “inactive”; to `Cc1nc2ccccc2c(=O)n1Cc1ccc([N+](=O)[O-])cc1`, “inactive”.
As to `Cc1ccc(NC(=O)c2nc(S(=O)(=O)Cc3cccc(C)c3)ncc2Cl)cc1`, the Potency is 0.651 µM (active).
On the same count and under the same terms, to `CC(=O)O[C@H]1CC[C@@]2(C)[C@@H](CC[C@@H]3[C@@H]2CC[C@]2(C)[C@@H](C(C)(C)O)C[C@@H]32)C1` belongs “inactive”.
On to `COc1ccc(N2CCN(c3ccc([N+](=O)[O-])cc3Cl)CC2)cc1`, for which the Potency result is “inactive”.
Still for that read-out and setting: the result for `NC(=O)C1CCN(CC(O)CSc2ccc(F)cc2)CC1` (centres undefined) reads “inactive”.
Consider `CCCCNC(=O)CSc1nc2cc3c(cc2c(=O)n1CCCCCC(=O)NCc1ccc2c(c1)OCO2)OCO3`, for which the Potency result was “inactive”.
With `COc1ccc2c(CN3CCN(S(=O)(=O)c4cccs4)CC3)cc(=O)oc2c1`, the Potency entry is “inactive”.

Values taken from PubChem BioAssay AID686979 (National Center for Advancing Translational Sciences (NCATS), 2013).
